nsP2pro inh – blocks chikungunya virus nsP2 protease peptide cleavage | Q8JUX6 | 1.1% of 31,000 active | AID 1964107 | FRET peptide cleavage, nsP2pro, fluorescence 1 h | Potency, µM (highest dose often 24.9 µM), for the others: at the top dose activity change, negative = inhibition, most hits filed as inhibitors; further: nearly all actives have a fitted effect of over 60% in size
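Recombinant nsP2pro (150 nM) was preincubated with compound 15 min at room temperature in 10 mM Tris-HCl pH 8.0, 0.01% Tween 20. Peptide 2 FRET substrate (2.5 uM) was then added and fluorescence read after 1 h. Seven-point series, up to 25 uM.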
CHIKV nsP2 cell – inhibits CHIKV nsP2 protease in cells. shares compounds with nsP2pro inh. cell-based CHIKV nsP2 protease reporter assay. Potency, µM (top dose mostly 51.1 µM), for the others: at the highest dose activity change, negative = inhibition, usual class: inhibitors. 10% of 450 active. AID 1964100; further: nearly all actives have a fitted effect of over 70% in size
NSP2 full ctr – full-length CHIKV NSP2 protease inhibition, selectivity; Full-length CHIKV NSP2 protease enzymatic counterscreen; 39% of 410 active; Potency, µM (top dose mostly 50.7 µM), for inactives: top-dose activity change, negative = inhibition, most hits filed as inhibitors; shares compounds with nsP2pro inh; further: nearly all actives have a fitted effect of over 65% in size
Furin counterscr – selectivity counter-screen for CHIKV nsP2 protease inhibitors: human furin | shares compounds with nsP2pro inh | Recombinant human furin enzymatic counterscreen, fluorogenic substrate | Potency, µM (series often up to 50.6 µM), without a hit: at the highest dose activity change, negative = inhibition, hits mostly inhibitors | 6% of 410 active
Target sequence (P09958 whole entry, looked up): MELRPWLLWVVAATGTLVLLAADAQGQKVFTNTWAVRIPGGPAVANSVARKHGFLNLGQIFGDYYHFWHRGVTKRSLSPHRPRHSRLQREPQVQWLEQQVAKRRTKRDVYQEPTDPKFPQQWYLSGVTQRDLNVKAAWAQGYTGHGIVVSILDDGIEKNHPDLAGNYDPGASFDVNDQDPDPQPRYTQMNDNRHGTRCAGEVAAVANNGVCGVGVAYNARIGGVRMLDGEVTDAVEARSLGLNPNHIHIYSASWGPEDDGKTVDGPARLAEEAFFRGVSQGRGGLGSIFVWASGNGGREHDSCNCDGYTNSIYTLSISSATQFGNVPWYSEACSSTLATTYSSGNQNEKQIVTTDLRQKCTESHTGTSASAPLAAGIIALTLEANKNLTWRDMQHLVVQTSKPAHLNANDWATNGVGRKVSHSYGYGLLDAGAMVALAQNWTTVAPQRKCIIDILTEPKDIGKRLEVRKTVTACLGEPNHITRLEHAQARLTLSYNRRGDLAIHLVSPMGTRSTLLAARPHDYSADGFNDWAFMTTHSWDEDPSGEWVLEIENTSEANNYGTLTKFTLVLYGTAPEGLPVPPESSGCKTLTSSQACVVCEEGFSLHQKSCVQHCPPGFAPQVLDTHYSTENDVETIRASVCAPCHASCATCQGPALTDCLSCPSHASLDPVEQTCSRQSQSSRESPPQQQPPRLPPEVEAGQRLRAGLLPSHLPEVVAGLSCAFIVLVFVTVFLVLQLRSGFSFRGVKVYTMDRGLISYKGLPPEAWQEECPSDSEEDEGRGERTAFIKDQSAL
NS23 peptide cs – blocks CHIKV nsP2 protease cleavage of endogenous NS2/3 peptide; shares compounds with nsP2pro inh; Purified CHIKV nsP2 protease, endogenous NS2/3 peptide cleavage; Potency, µM (top dose mostly 51 µM), without a hit: top-dose activity change, negative = inhibition, hits mostly inhibitors; 34% of 410 active; further: nearly all actives have a fitted effect of over 55% in size
Papain counter – inhibits papain in a CHIKV nsP2 protease selectivity counterscreen | 5% of 410 active | shares compounds with nsP2pro inh | Potency, µM (highest dose often 51 µM), for the others: at the highest dose activity change, negative = inhibition, actives largely listed as inhibitors | AID 1964104 | purified papain protease activity, enzymatic inhibition
nsP2pro conf qHTS – confirmation of CHIKV nsP2 protease inhibitors | shares compounds with nsP2pro inh | CHIKV nsP2 protease enzymatic activity, qHTS | Potency, µM (highest dose often 25.5 µM), inactives show top-dose activity change, negative = inhibition, usual class: inhibitors | 43% of 410 active | AID 1964105; further: nearly all actives have a fitted effect of over 75% in size
HCV NS3 counter – selectivity counter-screen for CHIKV nsP2 protease inhibitors: HCV NS3/4A | Potency, µM (doses to about 50.9 µM), hits mostly inhibitors | AID 1964106 | 20% of 410 active | HCV NS3/4A protease biochemical counterscreen | shares compounds with nsP2pro inh; further: nearly all actives have a fitted effect of over 55% in size
Numbers without * were called inactive; i = inactive; ? = inconclusive; ! = repeats disagree; [ ] = another dose, or the depositor's remark. This excerpt belongs to a sample that is enriched for hits. The call rests on the fitted dose curve. On the % scale 0 is the no-effect control and ±100 the full control effect; potency means the concentration at half of the fitted maximal effect.

SMILES	nsP2pro inh	others
COc1ccccc1CNC(=O)C1CCN(C(=O)c2sccc2-n2cccc2)CC1	-22.5%
CC(=O)Nc1ccc(NC(=O)CCC(=O)c2ccc(C)cc2)cc1	-6.6%
COc1ccc([N+](=O)[O-])c(S(=O)(=O)c2ccccc2)n1	2.24µM*	CHIKV nsP2 cell=1.83µM*;NSP2 full ctr=13µM*;Furin counterscr=?;NS23 peptide cs=3.26µM*;Papain counter=-11.6%;nsP2pro conf qHTS=5.65µM*;HCV NS3 counter=?
COc1cc2c(cc1O)C1(OC)Cc3ccc4c(c3C1N(C)CC2)OCO4 (stereo not drawn)	4.3%
N#Cc1ccc2c(c1)CCN(CCC1CCC(NC(=O)c3ccnc4ccccc34)CC1)C2 (stereo not drawn)	-7.6%
CCn1ccnc1CNC(=O)c1cc(OC)ccc1OC1CCN(C(=O)C2CC2)CC1	i
C=CCNc1oc(-c2cccc3ccccc23)nc1C#N	3.4%
CCCCCC[C@@H](O)C/C=C\CCCCCCCC(=O)O	-13.8%
CCCCCCCCCCCCCCCC(=O)O	-15.3%
CCN(CC)c1nc(-c2ccccc2Cl)c2cc(Br)ccc2n1	-13.9%
c1ccc(-c2oc3ncnc(NC[C@@H]4CCCO4)c3c2-c2ccccc2)cc1	34.1%
N=C(N)c1cccc(C[C@H](NS(=O)(=O)c2cccc(-c3ccc(Cl)cc3Cl)c2)C(=O)N2CCC(CCN)CC2)c1	-25.3%
O=S(=O)(c1cccc2c(Cl)cccc12)N1CCCNCC1	3.1%
CCc1ccc(NC(=O)C2CCCN(c3nnc(C)c4c(C)n(-c5ccccc5)nc34)C2)cc1 (stereo not drawn)	-1.5%
COc1ccccc1N1CCN(c2ncnc3n[nH]c(Br)c23)CC1	-8.0%
CC(/C=C/C1=CC2=CC(=O)C(C)(O)C(O)C2=CO1)=C\C(C)CCO (stereo not drawn)	-23.0%
O=C1Nc2ccccc2CC12CCN2Cc1ccc(OC(F)(F)F)cc1 (stereo not drawn)	1.7%
CC1CCN(c2ccc(NC(=O)c3cccc(Cl)c3)cc2C(=O)O)CC1	4.47µM*	CHIKV nsP2 cell=?;NSP2 full ctr=-0.7%;Furin counterscr=?;NS23 peptide cs=0.461µM*;Papain counter=5.2%;nsP2pro conf qHTS=7.11µM*;HCV NS3 counter=3.26µM*
O=c1c(NS(=O)(=O)c2cccc(F)c2)ccc2n1C[C@H]1C[C@@H]2CN(S(=O)(=O)c2ccccc2)C1	17.8%
O=C(NCc1ccccc1Cl)c1ccc2nnc(-c3ccoc3)n2c1	11.2µM*
CC(=O)O[C@@H]1C[C@H](O)[C@@]23CO[C@H](O)[C@]1(C)C2C[C@@H](O)[C@]1(C)C3C(=O)[C@H](OC(C)=O)[C@@]2(C)[C@H](c3ccoc3)C[C@H]3O[C@]321 (stereo partly drawn)	-2.2%[10 µM]
Clc1ccc(-c2noc3ncnc(NCCCN4CCN(c5ccccc5)CC4)c23)cc1	-10.9%
O=C(Nc1nc2c(s1)CCCCCC2)Nc1ccc(F)cc1F	-12.9%
O=C(Cc1ccccc1Cl)N1CC(CO)C2(CCNCC2)C1 (stereo not drawn)	6.6%
NS(=O)(=O)C#Cc1ccccc1	7.85µM*	CHIKV nsP2 cell=?;NSP2 full ctr=13µM*;Furin counterscr=-6.9%;NS23 peptide cs=?;Papain counter=-6.9%;nsP2pro conf qHTS=6.34µM*;HCV NS3 counter=i
SMILES	nsP2pro inh	others
COc1ccc(NS(=O)(=O)c2ccc3c(c2)CCN3C(=O)C2CC2)cc1OC	-12.6%
Cc1ccc(CN(C)c2ncnc3ccc(-c4ccc(CO)o4)cc23)o1	-25.7%
CCNC(=O)c1ccc(-c2ccc3ncnc(NCc4nccs4)c3c2)o1	-6.4%
COc1cccc(Cn2nnc3c(=O)[nH]c(C4CCN(C(=O)c5ccccc5Cl)CC4)nc32)c1	-11.1%
C[C@]12CCC(=O)C=C1[C@@H]1C[C@@H]1[C@H]1[C@@H]3[C@@H]4C[C@@H]4[C@@]4(CCC(=O)O4)[C@@]3(C)CC[C@@H]12	17.3%
O=C(NCCc1ccccc1)c1nn(-c2ccccc2Cl)nc1CO	3.4%
C=C(C)C(=O)O[C@H]1[C@H]2C(=C)C(=O)O[C@@H]2C[C@@H](C)[C@@H]2O[C@@H]2C(=O)[C@](C)(O)[C@@H]1OC(=O)C(=C)C	-3.2%[10 µM]
C[C@@H]1O[C@@H](O[C@H]2[C@@H]3C=CO[C@@H](O[C@@H]4O[C@H](CO)[C@@H](O)[C@H](O)[C@H]4O)[C@@H]3[C@@]3(CO)O[C@@H]23)[C@H](O)[C@H](OC(=O)/C=C/c2ccc(O)c(O)c2)[C@H]1O	?	CHIKV nsP2 cell=6.5%[17.6 µM];NSP2 full ctr=-6.4%[17.3 µM];Furin counterscr=-7.0%[17.3 µM];NS23 peptide cs=-16.5%[17.2 µM];Papain counter=-10.6%[17.2 µM];nsP2pro conf qHTS=-13.9%[8.62 µM];HCV NS3 counter=i
O=C(Nc1ccc(N2CCN(c3ccc(F)cc3)CC2)c(C(=O)O)c1)c1ccccc1F	?	CHIKV nsP2 cell=13.1%;NSP2 full ctr=4.11µM*;Furin counterscr=?;NS23 peptide cs=13µM*;Papain counter=-5.5%;nsP2pro conf qHTS=7.11µM*;HCV NS3 counter=1.3µM*
CS(=O)(=O)Nc1ccc(OCC(=O)N2CCN(c3ccc(F)cc3)CC2)nc1	-14.8%
CCC(C(=O)N1CCc2onc(-c3ccc(F)c(F)c3)c2C1)n1cccn1 (stereo not drawn)	1.0%
Cc1cccc(C(=O)N2C[C@H]3OC(=O)N(CCCN4CCOCC4)[C@H]3C2)c1	2.3%
CN(C)C(=S)SC(=S)N(C)C	8.81µM*	CHIKV nsP2 cell=-1.0%;NSP2 full ctr=29.1µM*;Furin counterscr=4.0%;NS23 peptide cs=-25.7%;Papain counter=-17.1%;nsP2pro conf qHTS=7.11µM*;HCV NS3 counter=?
O=C1CCN(Cc2cccc(F)c2)CCCOCCN1	0.4%
CC(=O)[O][Hg][c]1ccccc1	1.24µM*	CHIKV nsP2 cell=1.26µM*;NSP2 full ctr=1.83µM*;Furin counterscr=1.16µM*;NS23 peptide cs=4.61µM*;Papain counter=-6.5%;nsP2pro conf qHTS=0.356µM*;HCV NS3 counter=?
CCOC(=O)c1c(C)[nH]c(C)c1S(=O)(=O)N1CCCC(C(=O)Nc2ncccc2C)C1 (stereo not drawn)	-16.5%
Cc1[nH]cnc1C[C@H]1CCc2c(C)c3ccccc3n2C1=O	?	CHIKV nsP2 cell=-7.0%;NSP2 full ctr=97.5%;Furin counterscr=-3.9%;NS23 peptide cs=-6.9%;Papain counter=-6.4%;nsP2pro conf qHTS=52.6%;HCV NS3 counter=i
O=C(O)c1ccc(O)c2ncc(NC3CCNC3)cc12 (stereo not drawn)	-0.5%
CN(C)CCN(Cc1ccco1)C(=O)c1oc2ccccc2c1NC(=O)c1ccccc1	9.7%
O=C(Nc1ccccc1)Nc1ccc2n(c1=O)C[C@H]1C[C@@H]2CN(C(=O)c2ccccc2)C1	-18.8%[39.2 µM]
CCCn1c(C)nc2c(NCCOC)nc(C)nc21	-6.9%
Cc1cccc(-n2cnc3cc(C(=O)N4CCCC(C(C)C)C4)ccc32)c1 (stereo not drawn)	i

Source: PubChem
